The text below walks through data of PubChem BioAssay (EPA / NIEHS).

Each structure is given as a SMILES string. Records with an inconclusive call do not appear. The source made the active and inactive calls. The calls were made as follows: active = hit-call score of the fitted dose curve at least 0.9, where 1 is the maximum; inconclusive = response in the unintended direction; inactive = score below 0.9.

Usually AC50 stands for the midpoint of the concentration-response curve, whichever way the signal moves.

This assay in a line: ACEA_ER_AUC_viability: ACEA Biosciences xCELLigence Real-Time Cell Analysis on Estrogen Receptor Agonism for Viability (AID 2283782).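 Also: hit means loss of impedance signal meaning reduced cell growth or viability.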 The procedure, abridged: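 Read-out: real-time electrical impedance (RT-CES) area under curve, loss of signal taken as reduced viability, normalized to DMSO baseline. T-47D cells, charcoal-stripped serum medium, compounds up to 100 uM final, continuous exposure, 80 h.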
Turning to `COC(=O)c1ccccc1C`, the call was inactive.

In the case of `O=C(Cl)c1c(Cl)c(Cl)c(C(=O)Cl)c(Cl)c1Cl`, the outcome was inactive. Turning to `CCC(C)N` (centres undefined), the AC50 was 74.5 µM (active). For `CC(C)c1cc(C(C)C)cc(C(C)C)c1`, the outcome was inactive. Still for that read-out and setting: the value for `C=C(C)OC(C)=O` was “inactive”.

In the case of `CC1=NN(c2ccc(S(=O)(=O)O)cc2)C(=O)C1N=Nc1ccccc1` (centres undefined), the result was inactive. For the compound `CCCCCCCCCC[N+](C)(CCCCCCCCCC)CCC[Si](OC)(OC)OC`, the AC50 is 17 µM (active). For the compound `CC(C)c1cccc(C(C)C)c1N`, the call was inactive. Same read-out and setting: the value for `Cc1c(Cl)cccc1Cl` was “inactive”; that for `Nc1ccnc(=O)[nH]1` was “inactive”.

As to `O=C(C=Cc1ccccc1)OCCc1ccccc1`, the AC50 was 58 µM (active). Still for that read-out and setting: with `CC(C)CC(=O)OCc1ccccc1` the figure was 50 µM (active). Turning to `CC(=O)OCCc1ccccc1`, the compound was classed as inactive. Same read-out and setting: the value for `CC(C)CCOCc1ccccc1` was “inactive”. As for `CCN1CN(CC)CN(CC)C1`, the AC50 was 66.4 µM (active). Consider `CCCCOC(=O)C(C)CC` (centres undefined), for which the result was inactive.

Turning to `C=CC(=O)NC(C)(C)C`, the result was inactive. In the case of `O=C1c2ccccc2C(=O)c2cc(S(=O)(=O)O)ccc21`, the result was inactive. As to `CCCCCCCCCCCCCCCCCCOS(=O)(=O)O`, the half-maximal activity concentration (AC50) is 75.4 µM (active). With `CC1(C)C(=O)N(CO)C(=O)N1CO`, the call was inactive. On the same count and under the same terms, with `CC1CC(=O)CC(C)(C)C1` (centres undefined) the entry was “inactive”. On to `C=CCOC(=O)c1ccc(C(=O)OCC=C)c(C(=O)OCC=C)c1`, for which the compound was called inactive. Same read-out and setting: with `COC(=O)CC(C)CCC=C(C)C` (centres undefined) the entry was “inactive”. In the case of `C[N+](C)(C)CCCNS(=O)(=O)C(F)(F)C(F)(F)C(F)(F)C(F)(F)C(F)(F)C(F)(F)C(F)(F)C(F)(F)F`, the half-maximal activity concentration (AC50) is 111 µM (active).

Consider `CCCCC(C=O)CC` (centres undefined), for which the call was inactive. On to `O=C(Oc1ccccc1)c1ccccc1O`, for which the result was inactive. Consider `C=CC(=O)OCC(C)OCC(C)OCC(C)OC(=O)C=C` (centres undefined), for which the AC50 is 21.3 µM (active). Still for that read-out and setting: the value for `Nc1ccc(Cl)c(N)c1` was 73 µM (active); that for `COc1ccc(C(=O)/C(Br)=C\C(=O)O)cc1` was 29.2 µM (active). Turning to `CCCCCCCC(=O)OCC`, the compound was classed as inactive.

`CCCCOC(=O)CCC(C)=O`: the call was inactive. Regarding `CC1CCC(=O)C1=O` (centres undefined), the AC50 was 10.3 µM (active). Consider `CC(=O)c1ccccc1O`, for which the result was inactive. In the case of `CC(=O)C(C)C`, the compound was called inactive.
